A549 viability: A549 cytotoxicity, counter-screen for Nrf2 inhibitors. A549 ARE-Fluc cells, CellTiter-Fluor viability, 18-24 h. hit rate 0.16% among 390,000. Potency, µM (highest dose often 46 µM), actives largely listed as inhibitors. AID 504648
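Cytotoxicity counterscreen: CellTiter-Fluor fluorescence was measured in A549 ARE_Fluc cells after 18-24 h of compound exposure in a concentration series. The subsequent BugLite luminescent read reports ARE-luciferase activity.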
PI4K2A inh: inhibitors of human PI4K2A; purified PI4K2A, ADP-Glo luminescence, 1 h; stronger effect = lower value; Q9BTU6; hit rate 0.13% among 420,000; activity change, negative = inhibition, % at 76.9 µM; in the data active = activity change below about -50%; inconclusive = mostly about -30% to -49%
Target sequence (Q9BTU6 whole entry, looked up): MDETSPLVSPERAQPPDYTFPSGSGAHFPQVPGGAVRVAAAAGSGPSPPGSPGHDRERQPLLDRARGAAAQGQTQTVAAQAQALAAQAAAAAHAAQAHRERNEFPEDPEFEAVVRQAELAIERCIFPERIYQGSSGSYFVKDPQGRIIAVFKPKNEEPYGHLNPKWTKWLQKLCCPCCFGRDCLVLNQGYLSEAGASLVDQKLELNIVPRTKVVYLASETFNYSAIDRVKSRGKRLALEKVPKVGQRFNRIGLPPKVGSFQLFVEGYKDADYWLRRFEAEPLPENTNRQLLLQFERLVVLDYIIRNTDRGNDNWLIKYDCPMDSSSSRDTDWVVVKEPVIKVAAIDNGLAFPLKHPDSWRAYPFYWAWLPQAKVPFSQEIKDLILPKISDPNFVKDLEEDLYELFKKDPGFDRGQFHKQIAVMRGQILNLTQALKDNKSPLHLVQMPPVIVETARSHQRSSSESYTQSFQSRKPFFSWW
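Compounds are screened against recombinant PI4K2A using PI as substrate and ATP, the latter dispensed at 300 microM. Reactions run one hour at ambient temperature before ADP-Glo detection; full inhibition defined by wells lacking enzyme.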
KB-V1 cytotox: kills drug-selected multidrug resistant KB-V1 cells. KB-V1 MDR cells viability, CellTiter-Glo, 72 h. Potency, µM (top dose mostly 46.1 µM), actives largely listed as cytotoxic. hit rate 3.4% among 400,000. AID 1347076; note: nearly all actives have a fitted effect of over 60% in size
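KB-V1, DMEM (no phenol red) + 10% FBS; cpd pin-transferred, titration series; 72 h, 37 degrees C; CellTiter-Glo, luminescence. Data normalized, curve-fit.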
Giardia killer: kills Giardia lamblia; hit rate 0.15% among 340,000; activity change, % at 7.66 µM, hits read low; Giardia lamblia trophozoite viability; in the data active = activity change below about -80%; inconclusive = between about -30% and that limit;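 note: parasites exposed to compound for two days anaerobically before the ATP read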
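Luminescence from cellular ATP indicates surviving trophozoites (100 cells/well) following 48 hrs anaerobic compound treatment at 37 deg C; signal develops 15-30 min at room temperature.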
Nrf2 inh: Nrf2 pathway inhibition | A549 ARE-Fluc reporter, luciferase luminescence, 18-24 h | Potency, µM (top dose mostly 46 µM), actives largely listed as inhibitors | hit rate 2.1% among 360,000 | AID 504444; note: nearly all actives have a fitted effect of over 60% in size
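Cells were seeded and rested 2 h, then exposed to compounds for 18-24 h. CellTiter-Fluor was read first as a viability measure. BugLite was added 15 min before the final luminescent read of ARE-luciferase activity in A549 cells.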
KB-3-1 tox: kills parental KB-3-1 adenocarcinoma cells; KB-3-1 viability, CellTiter-Glo ATP luminescence, 72 h; Potency, µM (doses to about 46.1 µM), actives largely listed as cytotoxic; hit rate 1.4% among 400,000; note: nearly all actives have a fitted effect of over 60% in size
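Luminescent ATP read-out (CellTiter-Glo) measures survival of drug-naive KB-3-1 cells after 72 h compound exposure at 37 °C. Titration series was screened from lowest to highest concentration, with DMSO vehicle plates as background controls.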
Hits are given with their value; i = inactive; ? = inconclusive; nt = no result shown; ! = not active in a repeat. In the library only some 5.7% were active in any assay of this set; here they are far more common. Unless noted, calls come from the whole dose curve; as a rule, active = well fitted curve in the direction sought with a large enough effect; inconclusive = small, poorly fitted or top-dose-only effect, or another doubt; inactive = no such curve, though single readings can be large; an effect the other way counts as inactive or inconclusive.

SMILES	A549 viability	PI4K2A inh	KB-V1 cytotox	Giardia killer	Nrf2 inh	KB-3-1 tox
CCOc1ccc(NC2=CC(=O)CCC2)cc1	i	i	i	i	?	i
CC(C)OCCCNC(=O)CN1C(=O)COc2ccc(S(=O)(=O)N3CCOCC3)cc21	i	i	i	nt	i	i
COCCCNc1nc2ccccc2nc1NS(=O)(=O)c1ccc(Cl)cc1	i	i	i	i	i	i
CCSc1ccc2cc(OC)ccc2[n+]1CC	i	i	i	i	16µM	i
CCNc1ccc(Br)cc(C(=O)/C=C/c2ccccc2Cl)c1=O	?	i	23µM	i	?	?
O=C(Nc1ccc(F)cc1C(F)(F)F)C1CCN(c2ncccn2)CC1	i	i	i	nt	i	i
CC1CC(C)(C)CC2(C1)NC(=O)N(CC(=O)Nc1c(F)cccc1F)C2=O (centres undefined)	i	i	i	i	i	i
CCOc1ccc(-n2c(SCC(=O)c3ccc4ccccc4c3)nnc2-c2cccc(Cl)c2)cc1	nt	i	nt	nt	nt	nt
CC(C)CCNC(=O)CN(C(=O)Cn1nnc(-c2ccccc2F)n1)c1cccc2c1CCCC2	i	i	i	i	i	i
COc1cccc(CN(C)C(=O)Cc2c[nH]c3ccccc23)c1OC	i	i	?	i	i	i
Cc1cccc(Nc2nc(N)c([N+](=O)[O-])c(NCc3ccccc3)n2)c1	i	i	18.4µM	i	?	i
O=C(NC1CCCCC1)c1ccc(COCC(F)(F)F)o1	i	i	i	i	i	i
CC(=O)Nc1ncc(N=Nc2cccc(C(F)(F)F)c2)s1	12µM	i	i	i	i	i
O=C(NC1CCCCC1)c1noc2c1CCCCC2	?	i	?	i	nt	i
CC(C)CNC(=O)c1coc(=O)c(Br)c1	?	i	?	i	?	6.3µM
CN(C)c1ccc(/C=C/c2ccc3ccccc3[n+]2C)cc1	23.1µM	?	?	i	14.6µM	0.326µM!
Cc1cccc(NC(=O)COc2cccc3c2CCN(C)C3=O)c1C	i	i	?	?	?	i
Cc1cc(N)n2nc(-c3ccccc3)cc2n1	i	-53.7	?	?	?	?
N#C/C(=C(/O)c1ccc(Cl)cc1)c1nc2ccccc2[nH]1	i	i	i	i	i	i
COc1ccc(C(C)NCCC(c2ccc(OC(C)C)cc2)c2ccccc2OC)cc1 (centres undefined)	i	i	16µM	i	?	21µM
Cc1ccc(C2C(=O)N(C3CCCC3)CC(=O)N2C2CCCCC2)cc1 (centres undefined)	i	i	2.9µM	i	i	i
CC(C)(C)NC(=O)C(c1ccco1)N(C(=O)Cn1nnc(-c2ccc(F)cc2)n1)c1ccccc1F (centres undefined)	i	i	18.4µM	i	?	i
CCCCCn1nnnc1C1(C)CSCC(=O)N1Cc1ccco1 (centres undefined)	nt	i	nt	nt	nt	nt
O=C(Nc1ccc2sccc2c1)Nc1nnc(-c2ccncc2)s1	nt	nt	i	nt	nt	i
CN(CC(=O)Nc1cccc(F)c1)CC(=O)Nc1cccc(S(=O)(=O)N2CCCCCC2)c1	i	i	18.4µM	i	?	?
SMILES	A549 viability	PI4K2A inh	KB-V1 cytotox	Giardia killer	Nrf2 inh	KB-3-1 tox
CCOc1ccc(NC(=O)CN2C(=O)C(c3ccccc3)=NC23CCC(C)CC3)cc1 (centres undefined)	?	i	nt	nt	?	nt
Cc1ccc(Nc2nc(N)c([N+](=O)[O-])c(NCc3ccco3)n2)cc1C	i	i	11.6µM	i	i	23.1µM
O=C(COc1ccc(Cl)cc1Cl)Nc1ccc(CN2CCOCC2)cc1	i	i	i	i	?	i
Cc1cccc(N2CCN(c3ncnc4onc(C)c34)CC2C)c1 (centres undefined)	?	i	nt	nt	23.1µM	nt
O=C(Nc1ccccc1C(=O)N/N=C/c1ccc(F)cc1)c1ccccc1Br	i	i	26µM	i	i	i
CC(Nc1ncnc2ccccc12)c1ccccc1 (centres undefined)	i	i	?	i	?	i
CC(O)CNc1nc2ccccc2n1-c1ncnc2sc3c(c12)CCC3 (centres undefined)	i	i	13µM	i	i	?
CCn1c(=O)n(CC)c2cc(N3CCCC3)c(NC(=O)c3ccccc3OC)cc21	?	i	i	i	?	i
COc1cc(NC(=O)c2cc3c(s2)-c2ccccc2OC3)cc(OC)c1OC	i	i	?	nt	20.6µM	?
O=S1(=O)c2c(cccc2N2CC[C@H](O)C2)O[C@H]2CCN1C2	nt	i	nt	nt	nt	nt
O=S1(=O)c2ccc(Br)cc2OC[C@H](Cc2ccccc2)N1Cc1cn(Cc2ccc(C(F)(F)F)cc2)nn1	nt	i	nt	nt	nt	nt
CN(CC(=O)Nc1ccc(S(=O)(=O)N2CCCC2)cc1)Cc1cccc(Cl)c1Cl	i	i	18.4µM	i	?	?
O=S(=O)(CC(CN1CCCCC1)N1CCCCC1)c1ccccc1 (centres undefined)	?	i	i	i	18µM	i
O=C(Nc1ccc(F)cc1)c1oc2ccccc2c1NC(=O)C1CCCC1	?	i	13µM	i	i	i
CC(O)CNc1nc2ccccc2n1CC(=O)NC12CC3CC(CC(C3)C1)C2 (centres undefined)	i	i	i	i	i	i
O=C(Nc1ccc(OC(F)(F)F)cc1)NC1COc2ccccc2C1 (centres undefined)	i	i	i	nt	nt	i
CC1=Nc2cc(C(=O)NC3CCCC3)ccc2Sc2ccc(Br)cc21	i	i	?	nt	?	?
O=C(NCCc1ccccc1)C1(c2cccs2)CCOCC1	i	i	i	nt	nt	i
Cc1nc(CC(=O)c2c(C)cc(O)cc2O)cs1	i	i	21µM	i	i	21µM
CCC(NC(=O)c1ccc([N+](=O)[O-])cc1[N+](=O)[O-])c1ccccc1 (centres undefined)	i	i	i	i	i	i
CC1=Nc2ccccc2/C1=C/c1sc(=N)n(-c2nccs2)c1O	i	i	i	i	?	7.3µM
CCN(C(=O)COC(=O)c1ccc2ccccc2c1)c1c(N)n(Cc2ccccc2)c(=O)[nH]c1=O	?	i	i	i	23µM	i
Cc1cc(C)cc(NS(=O)(=O)c2ccc(-c3cc(C)no3)cc2)c1	i	i	nt	nt	?	nt
Cc1ccc(N(Cc2cc(=O)[nH]c3ccccc23)C(=O)CCl)c(C)c1	i	i	?	i	?	18µM
COc1ccc(C(=O)C[n+]2cc(Br)cc(Br)c2)cc1	nt	nt	i	nt	nt	i
CC1=CC(C)(C)N(S(=O)(=O)c2ccc(C)cc2)c2ccccc21	i	i	?	i	?	16µM
Cc1ccc(-c2cc(C(=O)NCc3cccnc3)no2)cc1	i	i	16µM	i	i	i
Cc1cc(N2CCCCC2)nc(NCc2ccccc2)n1	i	i	?	i	?	16µM
